Measurements reported in PMC9838217, “Structure of SALL4 zinc finger domain reveals link between AT-rich DNA binding and Okihiro syndrome”.
Positions count from the first letter of the chain named.

Columns and labels:
Test in all cases: HT-SELEX; high values mean tight binding
Conditions in all cases: protein: recombinant; vector His6-GST; dsDNA, one strand shown
SALL4 ZFC4 WT (HT-SELEX) = target: T1, SALL4 ZFC4 WT (HT-SELEX) (Mus musculus, UniProt Q8BX22 870-940)
T1 sequence: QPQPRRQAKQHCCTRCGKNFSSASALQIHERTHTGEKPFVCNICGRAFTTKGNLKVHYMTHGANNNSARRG
How it was run: (§1)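 Library DNA (1.5 µg in cycle one, 200 ng in later cycles) was incubated with 1 µg of purified recombinant mouse SALL4 zinc finger cluster 4, residues 870–940, in 100 µl buffer (10 mM Tris–HCl pH 7.5, 50 mM NaCl, poly(dI-dC), DTT) at room temperature for 10 min. Up to 6 rounds of Ni2+ bead capture, washing, PCR amplification and reselection were run in triplicate. Reads from MiSeq sequencing were scanned for 6-mers. For each canonical k-mer, binding signal is its read fraction as fold change versus the original random library.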

[1] = target: T2, SALL4 ZFC4 R900W (HT-SELEX) (Mus musculus, UniProt Q8BX22 870-940, R900W)
T2 sequence: T1 sequence with R31W
How it was run: as §1

[2] = target: T3, SALL4 ZFC4 G921D (HT-SELEX) (Mus musculus, UniProt Q8BX22 870-940, G921D)
T3 sequence: T1 sequence with G52D
How it was run: as §1

Sequence | binding signal (SALL4 ZFC4 WT (HT-SELEX)) [fold-change vs cycle 0] | binding signal [1] [fold-change vs cycle 0] | binding signal [2] [fold-change vs cycle 0]
CCATCG | 0.385 ± 0.00824 | 0.438 ± 0.0205 | 0.557 ± 0.0511
GAGCAA | 0.613 ± 0.0271 | 0.69 ± 0.0379 | 0.797 ± 0.00723
GGTGAC | 0.454 ± 0.0238 | 0.526 ± 0.0318 | 0.642 ± 0.0609
CACCTG | 0.456 ± 0.0357 | 0.549 ± 0.0259 | 0.631 ± 0.0331
AGAGGA | 0.933 ± 0.0495 | 1.09 ± 0.0506 | 1.07 ± 0.0639
CGAATA | 1.1 ± 0.0554 | 1.13 ± 0.0519 | 1.14 ± 0.0398
ACAAAT | 1.82 ± 0.0876 | 1.76 ± 0.0787 | 1.61 ± 0.106
ACAGCT | 0.616 ± 0.0411 | 0.714 ± 0.0328 | 0.811 ± 0.0395
CAACTA | 1.19 ± 0.0469 | 1.31 ± 0.0705 | 1.29 ± 0.0584
AAACTT | 1.81 ± 0.119 | 1.89 ± 0.128 | 1.68 ± 0.174
GCAAGA | 0.671 ± 0.0141 | 0.766 ± 0.0335 | 0.825 ± 0.0528
GATGTA | 1.358 ± 0.0117 | 1.425 ± 0.0112 | 1.34 ± 0.0458
AGTTAG | 1.428 ± 0.0117 | 1.56 ± 0.0647 | 1.46 ± 0.0871
CCAGGA | 0.465 ± 0.017 | 0.546 ± 0.0174 | 0.63 ± 0.0152
GAGTGA | 0.906 ± 0.0342 | 1.02 ± 0.0645 | 1.05 ± 0.0602
GTAGTA | 1.29 ± 0.036 | 1.41 ± 0.0747 | 1.33 ± 0.0906
AGCTGA | 0.687 ± 0.028 | 0.802 ± 0.0342 | 0.882 ± 0.0146
CATTAG | 1.317 ± 0.00537 | 1.45 ± 0.0172 | 1.39 ± 0.0502
GAAGGC | 0.304 ± 0.0244 | 0.39 ± 0.0131 | 0.522 ± 0.0691
GGGGTA | 0.484 ± 0.0383 | 0.541 ± 0.0115 | 0.611 ± 0.0687

Sequence | binding signal (SALL4 ZFC4 WT (HT-SELEX)) [fold-change vs cycle 0] | binding signal [1] [fold-change vs cycle 0] | binding signal [2] [fold-change vs cycle 0]
AAGGAC | 0.805 ± 0.0174 | 0.941 ± 0.0375 | 0.9757 ± 0.00429
ACAATC | 1.25 ± 0.051 | 1.38 ± 0.0687 | 1.36 ± 0.0869
ATAACC | 1.63 ± 0.137 | 1.47 ± 0.11 | 1.38 ± 0.107
GTACGA | 0.706 ± 0.0277 | 0.794 ± 0.0311 | 0.843 ± 0.0399
ATAGAT | 2.3 ± 0.159 | 2.05 ± 0.124 | 1.86 ± 0.167
CAATTA | 1.91 ± 0.128 | 1.83 ± 0.147 | 1.71 ± 0.164
ATTCAG | 1.31 ± 0.0442 | 1.44 ± 0.0342 | 1.36 ± 0.0925
ATGCAC | 0.606 ± 0.0179 | 0.667 ± 0.022 | 0.775 ± 0.052
AGTCCC | 0.468 ± 0.0376 | 0.54 ± 0.0297 | 0.65 ± 0.0407
ACCTGA | 0.842 ± 0.0331 | 1 ± 0.047 | 1.02 ± 0.0552
AGGAGG | 0.615 ± 0.0373 | 0.701 ± 0.0545 | 0.762 ± 0.023
CTTCCC | 0.499 ± 0.032 | 0.599 ± 0.0427 | 0.656 ± 0.0665
AATCGG | 0.593 ± 0.0172 | 0.657 ± 0.021 | 0.763 ± 0.0166
AACTCG | 0.7 ± 0.0308 | 0.798 ± 0.00905 | 0.871 ± 0.024
GGATCA | 0.841 ± 0.0365 | 0.972 ± 0.0131 | 1.03 ± 0.0289
ACCCAA | 0.736 ± 0.034 | 0.839 ± 0.0217 | 0.873 ± 0.0335
GTAGCA | 0.6472 ± 0.00166 | 0.74 ± 0.0284 | 0.817 ± 0.0421
GACCCA | 0.39 ± 0.0219 | 0.467 ± 0.00775 | 0.59 ± 0.0677
CGATAG | 0.68 ± 0.0214 | 0.774 ± 0.0246 | 0.851 ± 0.0176
CTGACC | 0.426 ± 0.0325 | 0.52 ± 0.0363 | 0.621 ± 0.0521

Sequence | binding signal (SALL4 ZFC4 WT (HT-SELEX)) [fold-change vs cycle 0] | binding signal [1] [fold-change vs cycle 0] | binding signal [2] [fold-change vs cycle 0]
AGTGTG | 0.745 ± 0.0331 | 0.85 ± 0.0147 | 0.909 ± 0.0296
ACCGAA | 0.637 ± 0.01 | 0.698 ± 0.028 | 0.776 ± 0.0511
GGGGAA | 0.462 ± 0.0251 | 0.532 ± 0.0365 | 0.614 ± 0.0545
CATGCC | 0.31 ± 0.0224 | 0.354 ± 0.0129 | 0.48 ± 0.0491
GTATAA | 2.08 ± 0.124 | 1.96 ± 0.165 | 1.74 ± 0.197
ATAAAG | 2.23 ± 0.104 | 2.12 ± 0.11 | 1.79 ± 0.17
AGAATC | 1.3 ± 0.1 | 1.47 ± 0.0816 | 1.41 ± 0.128
AGCTAA | 1.15 ± 0.044 | 1.26 ± 0.0399 | 1.27 ± 0.0601
CAATGC | 0.595 ± 0.019 | 0.673 ± 0.0218 | 0.807 ± 0.0224
AGTGAT | 1.45 ± 0.0292 | 1.59 ± 0.0395 | 1.53 ± 0.097
CAATTC | 1.19 ± 0.016 | 1.29 ± 0.063 | 1.25 ± 0.0527
AATAAT | 4.57 ± 0.438 | 2.66 ± 0.189 | 2.27 ± 0.265
ACGCAT | 0.526 ± 0.0513 | 0.556 ± 0.0269 | 0.714 ± 0.0322
ATCATG | 1.38 ± 0.03 | 1.48 ± 0.0158 | 1.4 ± 0.0239
GGTGAA | 0.8 ± 0.0301 | 0.905 ± 0.0496 | 0.952 ± 0.0511
AGCAGG | 0.42 ± 0.0145 | 0.478 ± 0.0232 | 0.561 ± 0.0608
CTTTTC | 1.14 ± 0.0195 | 1.29 ± 0.0412 | 1.218 ± 0.00999
CCTCTA | 0.817 ± 0.034 | 0.915 ± 0.0455 | 0.953 ± 0.0421
TGGACA | 0.662 ± 0.0418 | 0.761 ± 0.0205 | 0.847 ± 0.0377
AAATAT | 5.57 ± 0.542 | 2.36 ± 0.147 | 2.07 ± 0.227
